{"source": "PubChem BioAssay AID504332", "about": "(National Center for Advancing Translational Sciences (NCATS), 2011)", "note": "About 31,000 (8.9%) of roughly 350,000 compounds were called active. Where a call stands in place of a potency, no number is given. Another 15% or so got no clear call; they are omitted. Calls come from the whole dose curve; as a rule, active = well fitted inhibition curve with a large enough effect; inconclusive = small, poorly fitted or top-dose-only effect; inactive = no such curve, though single readings can be large or run the other way. The full list was thinned out, with actives kept by preference. Potency is the fitted concentration of half-maximal effect."}
{"molecular_target": "Histone-lysine N-methyltransferase EHMT2 (Homo sapiens) (UniProt Q96KQ7)", "sequence (Q96KQ7 913-1193 limits assumed)": "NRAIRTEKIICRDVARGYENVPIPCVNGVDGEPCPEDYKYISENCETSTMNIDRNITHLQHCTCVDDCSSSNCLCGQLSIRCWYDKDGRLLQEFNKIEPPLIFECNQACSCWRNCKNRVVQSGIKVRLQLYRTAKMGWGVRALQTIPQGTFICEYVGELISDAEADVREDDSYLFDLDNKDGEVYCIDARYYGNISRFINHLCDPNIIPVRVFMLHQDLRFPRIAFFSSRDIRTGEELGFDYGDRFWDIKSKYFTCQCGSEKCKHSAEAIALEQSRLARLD", "assay": "qHTS Assay for Inhibitors of Histone Lysine Methyltransferase G9a; note: nearly all actives have a fitted effect of over 75% in size", "details": "G9a H3K9 monomethylation, AlphaScreen, 2 h; series mostly up to 59 µM", "method_in_brief": "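G9a (20 nM) was preincubated 15 min with compound, then reacted 2 h at room temperature with 500 nM biotin-H3K9 peptide and 20 µM SAM. Monomethyl-H3K9 detected by AlphaScreen using anti-H3K9me1 antibody.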"}
{"smiles": "O=C(c1cc(-c2ccc(O)cc2)on1)N1CCOCC1", "Potency": "inactive"}
{"smiles": "COc1ccc2c(c1)Cc1sc(NC(=O)c3ccccc3Br)nc1-2", "Potency": "25.1 µM (active)"}
{"smiles": "Cc1ccc(S(=O)(=O)NCCC(=O)NC2CCN(Cc3ccccc3)CC2)cc1", "Potency": "inactive"}
{"smiles": "Cc1c(-c2ccccc2)cn2c1-c1ccc(C)n1CC2", "Potency": "44.7 µM (active)"}
{"smiles": "COc1cc(Cl)c(C)cc1NC(=O)CSc1nnc(-c2cccnc2)n1Cc1ccco1", "Potency": "39.8 µM (active)"}
{"smiles": "CC(=O)c1sc(NC(=O)C2=NN(c3ccccc3)C(=O)CC2)nc1C", "Potency": "25.1 µM (active)"}
{"smiles": "CC(C)(C)C(=O)N1CCC[C@@]1(CO)C(=O)O", "Potency": "14.1 µM (active)"}
{"smiles": "CC(=O)NNc1cc(=O)c2c(=O)n(C)c(=O)n(C)c2[nH]1", "Potency": "inactive"}
{"smiles": "CCOC(=O)c1ccc(NC(=O)CC2C(=O)N(c3ccccc3)C(=O)N2Cc2cccs2)cc1", "note": "(configuration not stated)", "Potency": "inactive"}
{"smiles": "CCOC(=O)CSC1=Nc2ccccc2C2=NC(CCC(=O)NCc3ccc(F)cc3)C(=O)N12", "note": "(configuration not stated)", "Potency": "inactive"}
{"smiles": "O=C(C1CC(=O)N(C2CCCC2)C1)N1CCN(c2cccc(C(F)(F)F)c2)CC1", "note": "(configuration not stated)", "activity, negative = inhibition": "-26.6% [at 102 µM] (inactive)"}
{"smiles": "CC1CCCCN1S(=O)(=O)CCNC(=O)c1ccccc1", "note": "(configuration not stated)", "Potency": "inactive"}
{"smiles": "N#CCSc1nn(-c2ccc(F)cc2)c(=S)s1", "Potency": "inactive"}
{"smiles": "NS(=O)(=O)c1ccc(NC(=S)NNC(=O)c2cccs2)cc1", "Potency": "8.91 µM (active)"}
{"smiles": "COc1ccc(C2C(=O)N(C3CCCCC3)CC(=O)N2Cc2ccccc2Cl)cc1OC", "note": "(configuration not stated)", "Potency": "inactive"}
{"smiles": "Fc1ccc(/C=N/n2c(COc3ccccc3)n[nH]c2=S)cc1", "Potency": "1.58 µM (active)"}
{"smiles": "CCc1ccc(OC(C)C(=O)Nc2ccc(S(=O)(=O)Nc3cc(C)on3)cc2)cc1", "note": "(configuration not stated)", "Potency": "inactive"}
{"smiles": "CCOc1ccc(NC(=O)Cn2c(=O)n(CCCC(=O)NCc3ccc4c(c3)OCO4)c(=O)c3ccccc32)cc1", "Potency": "inactive"}
{"smiles": "COC(=O)N/N=C/c1cn(CCCOc2ccc(C)cc2)c2ccccc12", "Potency": "inactive"}
{"smiles": "COc1ccc(-c2nn3c(-c4ccc(OC)cc4)nnc3c3ccccc23)cc1", "Potency": "inactive"}
{"smiles": "CC(=O)N1CCCc2cc(S(=O)(=O)Nc3ccc(Cl)cc3F)ccc21", "Potency": "inactive"}
{"smiles": "COc1ccc2c(c1)[C@H]1[C@H](CO2)[C@H](c2ccccc2)[C@]2(C)C(=O)Nc3cc(F)c(F)cc3C(=O)N12", "activity, negative = inhibition": "5.78% [at 2.33 µM] (inactive)"}
{"smiles": "O=C1CCN(C(=S)NCCc2ccccc2)CC1", "Potency": "inactive"}
{"smiles": "O=C(CCC1N=C2c3ccccc3N=C(SCc3ccccc3F)N2C1=O)NCCc1ccccc1", "note": "(configuration not stated)", "Potency": "inactive"}
{"smiles": "COC(=O)c1scc(-c2ccc(C)cc2)c1S(=O)(=O)Nc1cc(Cl)c(OC)cc1OC", "Potency": "inactive"}
{"smiles": "CCOc1ccccc1NC(=S)NC(=O)CCc1ccccc1", "Potency": "inactive"}
{"smiles": "CCN(CC)S(=O)(=O)c1ccc(C)c(NC(=O)COc2ccc(Br)cc2Cl)c1", "Potency": "inactive"}
{"smiles": "COC(=O)c1scc(-c2ccccc2)c1S(=O)(=O)Nc1ccccc1", "Potency": "inactive"}
{"smiles": "Cn1ccc(=Nc2ccc(NC(=O)c3ccc(N=c4ccn(C)c5ccc([N+](=O)[O-])cc45)cc3)cc2)cc1", "Potency": "15.8 µM (active)"}
{"smiles": "Cc1ccc(N(C(=O)c2snc(C(N)=O)c2N)C(C(=O)NCC2CCCO2)c2c[nH]c3ccccc23)cc1", "note": "(configuration not stated)", "Potency": "inactive"}
{"smiles": "COc1ccccc1CCNC(=O)C(=O)NCCC1CCCCN1S(=O)(=O)c1cccs1", "note": "(configuration not stated)", "Potency": "inactive"}
{"smiles": "Cc1nn(C)c(C)c1NS(=O)(=O)c1ccc(OC(F)(F)F)cc1", "Potency": "inactive"}
{"smiles": "O=C(/C=C/c1ccc(Cl)cc1)Nc1ccc(S(=O)(=O)Nc2ncccn2)cc1", "Potency": "inactive"}
{"smiles": "O=C(CC(c1cccs1)N1Cc2ccccc2C1=O)Nc1ccc(F)cc1F", "note": "(configuration not stated)", "Potency": "inactive"}
{"smiles": "CCOc1ccc(CNC(=O)c2ccc(CS(=O)c3ccccc3)o2)cc1", "note": "(configuration not stated)", "Potency": "inactive"}
{"smiles": "Brc1ccc(-c2csc(N/N=C/c3ccc4c(c3)OCO4)n2)cc1", "Potency": "3.55 µM (active)"}
{"smiles": "CCOC(=O)C1CCCN(S(=O)(=O)c2ccc3c(c2)C(C)(C)C(=O)N3C)C1", "note": "(configuration not stated)", "Potency": "inactive"}
{"smiles": "CCS(=O)(=O)N1Cc2ccccc2CC1C(=O)Nc1ccc(OC)cc1OC", "note": "(configuration not stated)", "Potency": "inactive"}
{"smiles": "O=C(NCCc1ccc(F)cc1)c1ccc2nccnc2c1", "activity, negative = inhibition": "-12.4% [at 12.7 µM] (inactive)"}
{"smiles": "Cc1cc(=O)oc2c(C)c(OC(C)C(=O)NC3CCN(Cc4ccccc4)CC3)ccc12", "note": "(configuration not stated)", "Potency": "inactive"}
{"smiles": "CCN(CC(=O)Nc1cc(Cl)ccc1C)C(=O)CSCc1ccccc1", "Potency": "inactive"}
{"smiles": "Cc1ccc(NC(=O)c2sc3nc(N)c(C#N)cc3c2N)cc1", "Potency": "7.94 µM (active)"}
{"smiles": "CCOC(=O)Cc1ccc(NC(=O)Nc2c[nH]c(=O)[nH]c2=O)cc1", "Potency": "inactive"}
{"smiles": "COc1ccccc1N1CC(C(=O)NCCN2C(=O)S/C(=C\\c3cccnc3)C2=O)CC1=O", "note": "(configuration not stated)", "activity, negative = inhibition": "2.97% [at 12.7 µM] (inactive)"}
{"smiles": "COc1cc2cc(CN(CCN3CCCC3)C(=O)Nc3ccccc3Cl)c(=O)[nH]c2cc1OC", "Potency": "50.1 µM (active)"}
{"smiles": "O=S(=O)(Nc1cccc(-c2ccc(N3CCOCC3)nn2)c1)c1ccc(Cl)c(Cl)c1", "activity, negative = inhibition": "-30.6% [at 102 µM] (inactive)"}
{"smiles": "CCN(CC(=O)Nc1cccc(S(N)(=O)=O)c1)Cc1nc2ccccc2c(=O)[nH]1", "activity, negative = inhibition": "-46.9% [at 102 µM] (inactive)"}
{"smiles": "O=C(c1ccccn1)c1ncc(C(F)(F)F)cc1Cl", "Potency": "inactive"}
{"smiles": "O=C(CN1C(=O)COc2ccccc21)Nc1ccc(F)cc1", "Potency": "31.6 µM (active)"}
{"smiles": "O=C(COC(=O)c1ccccc1C(=O)N1CCN(c2ccccc2)CC1)NCc1ccccc1", "Potency": "inactive"}
{"smiles": "CCOc1ccc(NS(=O)(=O)c2ccc(OCC(=O)NCCCOC)cc2)cc1", "activity, negative = inhibition": "1.35% [at 12.7 µM] (inactive)"}
{"smiles": "CCC(=O)N1CCc2cc(Br)cc(S(=O)(=O)CCC(=O)NCc3ccccc3OC)c21", "Potency": "inactive"}
{"smiles": "CC(C)Cn1c(N)c(C(=O)COC(=O)C2CCCN2C(=O)c2cccs2)c(=O)n(C)c1=O", "note": "(configuration not stated)", "Potency": "inactive"}
{"smiles": "CCOC(=O)c1cc(Sc2ccccc2N)cc(C(=O)OCC)n1", "Potency": "inactive"}
{"smiles": "O=c1c2ccccc2ncn1/N=C/c1ccccc1", "Potency": "inactive"}
{"smiles": "C[C@@H](C(=O)Nc1ccc2ccccc2c1)[C@@H]1C[C@@]1(C)[C@@H](NC(=O)c1cccnc1)c1ccccc1", "Potency": "50.1 µM (active)"}
{"smiles": "O=C(CN1C(=O)c2cccnc2Oc2ccc(Cl)cc21)NCCc1ccccc1", "Potency": "inactive"}
{"smiles": "O=C(COc1ccc(Cl)cc1)Nc1ccc2oc(=O)ccc2c1", "Potency": "inactive"}
{"smiles": "O=C(CSc1oc(-c2ccco2)nc1S(=O)(=O)c1ccccc1)c1ccc(Cl)cc1", "Potency": "inactive"}
{"smiles": "CCC(=O)Nc1c(C(=O)N2CCN(c3ccc(F)cc3)CC2)oc2ccccc12", "Potency": "inactive"}
{"smiles": "COc1ccc(S(=O)(=O)Nc2c(C)n(C)n(-c3ccccc3)c2=O)cc1", "Potency": "inactive"}
{"smiles": "C=CCn1c(SCc2c(C)noc2C)nc2sc3c(c2c1=O)CCC(C)C3", "note": "(configuration not stated)", "Potency": "39.8 µM (active)"}
{"smiles": "C=CCN1C(=O)C(O)(CC(=O)c2ccc(Cl)cc2)c2ccccc21", "note": "(configuration not stated)", "Potency": "44.7 µM (active)"}
{"smiles": "CS(=O)(=O)N1CCc2cc(C(=O)Nc3ccccc3Br)ccc21", "Potency": "inactive"}
{"smiles": "Cc1nc2ccccc2c(=O)n1-c1ccc(NS(=O)(=O)c2ccc(F)cc2F)cc1", "Potency": "inactive"}
{"smiles": "Oc1c(C(c2ccccc2Cl)N2CCOCC2)sc2nc(-c3ccco3)nn12", "note": "(configuration not stated)", "Potency": "inactive"}
{"smiles": "O=C(COc1coc(CN2CCN(c3ccccc3)CC2)cc1=O)N1CCc2ccccc21", "activity, negative = inhibition": "-26.4% [at 102 µM] (inactive)"}
{"smiles": "CCOc1ccc(NC(=O)NNC(=O)c2ccc(Cl)cc2Cl)cc1", "Potency": "inactive"}
{"smiles": "Cc1cccc(C(=O)NCc2nnc(SC(C)C(=O)Nc3nnc(C)s3)n2C)c1", "note": "(configuration not stated)", "activity, negative = inhibition": "-30.1% [at 102 µM] (inactive)"}
{"smiles": "O=C(c1ccc(Cn2cc([N+](=O)[O-])cn2)o1)N1CCCC1", "Potency": "inactive"}
{"smiles": "CC(C)N(C(=O)Cn1c(SCC(=O)N2CCN(c3ccccc3)CC2)nc2ccccc21)C(C)C", "Potency": "inactive"}
{"smiles": "S=C(NCCc1ccccc1)N1CCCCC1", "Potency": "inactive"}
{"smiles": "COc1ccc(C(=O)NC2CCN(C(=S)Nc3ccccc3)CC2)cc1", "Potency": "inactive"}
{"smiles": "CCCCNC(=O)CCNC(=O)c1ccc(C(C)(C)C)cc1", "Potency": "inactive"}
{"smiles": "COCc1cc(C(C)=O)ccc1OC", "activity, negative = inhibition": "-11.9% [at 12.7 µM] (inactive)"}
{"smiles": "COc1ccc(CCNC(=O)c2cn(C)c3ccc(S(=O)(=O)N(C)C4CCCCC4)cc3c2=O)cc1OC", "Potency": "inactive"}
{"smiles": "CCCc1cc(=O)[nH]c(SCC(=O)c2c(N)n(CC(C)C)c(=O)n(C)c2=O)n1", "Potency": "inactive"}
{"smiles": "CN(C)CCN(Cc1ccccc1)S(=O)(=O)c1csc(C(N)=O)c1", "Potency": "inactive"}
{"smiles": "CCCn1c2ccccc2c2cnn(CC(=O)N(CC)c3cc(C)ccc3C)c(=O)c21", "Potency": "inactive"}
{"smiles": "CC(C)C(=O)Nc1ccc2oc(=O)ccc2c1", "Potency": "inactive"}
{"smiles": "COc1ccc(NC(=O)c2cn(-c3ccccc3)nc2SC)cc1", "Potency": "39.8 µM (active)"}
{"smiles": "CCCCn1c(N)c(N(CCOC)C(=O)CSCC(=O)Nc2cccc(C)c2)c(=O)[nH]c1=O", "Potency": "inactive"}
{"smiles": "CCCCNC(=O)CSc1nc2cc3c(cc2c(=O)n1CCCCCC(=O)NCc1ccc2c(c1)OCO2)OCO3", "Potency": "inactive"}
{"smiles": "NS(=O)(=O)c1ccc(CCNC(=O)COC(=O)COc2cccc(C(F)(F)F)c2)cc1", "activity, negative = inhibition": "-4.95% [at 12.7 µM] (inactive)"}
{"smiles": "Cc1ccc(/C=C/C(=O)Nc2ccc([N+](=O)[O-])c(NC(=O)/C=C/c3ccc(C)o3)c2)o1", "Potency": "22.4 µM (active)"}
{"smiles": "Cc1ccc(OCC(=O)N2CCN(S(=O)(=O)c3ccc(Cl)s3)CC2)cc1C", "activity, negative = inhibition": "6.17% [at 2.33 µM] (inactive)"}
{"smiles": "COc1ccc(-c2cn3c(C)c(C(=O)Nc4cc(C)cc(C)c4)sc3n2)cc1", "Potency": "inactive"}
{"smiles": "CCc1nc2onc(C)c2c(=O)n1CC(=O)O", "Potency": "inactive"}
{"smiles": "COC(=O)c1ccc(COc2cc([N+](=O)[O-])cc3cccnc23)cc1", "Potency": "inactive"}
{"smiles": "N#CCCN(C(=O)COC(=O)c1ccc(S(=O)(=O)N2CCCCCC2)cc1)c1ccccc1", "Potency": "inactive"}
{"smiles": "COc1ccc(COC(=O)c2ccc(Cl)c(S(=O)(=O)N3CCOCC3)c2)cc1F", "Potency": "inactive"}
{"smiles": "Cc1cccc(Cc2c(C)nc3nc(SCc4ccccc4Cl)nn3c2C)c1", "Potency": "inactive"}
{"smiles": "Cc1c(Cl)cccc1NC(=O)N1CCN(C(=O)c2nsc3ccccc23)CC1", "Potency": "inactive"}
{"smiles": "C[C@H](NC(=O)c1ccccc1Cl)C(=O)OCC(=O)N1CCN(c2ccccc2)CC1", "activity, negative = inhibition": "-0.744% [at 12.7 µM] (inactive)"}
{"smiles": "COC(CCN(C)C)(c1ccccc1)c1ccccc1", "activity, negative = inhibition": "-3.15% [at 102 µM] (inactive)"}
{"smiles": "Cc1ccc(Cl)cc1NC(=O)CSc1nccn1C", "Potency": "inactive"}
{"smiles": "COc1ccc(C(=O)OC(C)C(=O)NC2CCCC2)cc1S(=O)(=O)N1CCOCC1", "note": "(configuration not stated)", "activity, negative = inhibition": "22.8% [at 12.7 µM] (inactive)"}
